Here are results for 96 compounds from PubChem BioAssay AID463173 (ICCB-Longwood Screening Facility, Harvard Medical School, 2010).

About 4,300 (8.3%) of roughly 52,000 compounds were called active. The sample as a whole holds a higher share of actives than the screen did. Unmarked numbers belong to inactive results. Rule as the data show it: active = survival mostly below about 52% (no sharp cut-off); inactive = mostly above about 56%.

The subject of this assay is DeltatarO mutant. The assay is described as follows: growth inhibition of S. aureus wild type versus tarO mutant, primary screen, teichoic acid synthesis inhibitors, RN4220, OD600 (AID 463173). The settings on record: OD600, 18 h, stronger effect = lower value, screened at 18.75 µg/mL (by protocol).
As for `Cc1ccc(CN(Cc2ccco2)C(=O)c2ccc(Cl)cc2Cl)cc1`, the survival is 53%.
Under `Cn1cc(CCCC(=O)NCc2ccccc2Cl)c2ccccc21` stands 75%.
The result for `Cc1ccc(-n2c(SCC(=O)O)nc3sc4c(c3c2=O)CCCC4)cc1` reads 90%; that for `CC(=O)Nc1ccc(C(=O)CSc2nnc3scc(-c4ccccc4)n23)cc1`, 89%; that for `N#Cc1ccc(-c2cccs2)nc1SCc1ccc(Cl)cc1Cl`, 74%.
The result for `CSc1ccc(CCNC(=O)c2cc3c(-c4ccccc4F)nn(C)c3s2)cc1` reads 55%.
As to `CCN(C(=O)c1cc2c(=O)n(CC)c3ccccc3c2s1)c1cccc(C(F)(F)F)c1`, the survival is 72%.
Under `COc1cccc(CCNC(=O)Cn2c(-c3cccs3)cc3ccccc32)c1` stands 70%.
Under `COc1ccccc1-c1noc(-c2ccc(N(C)Cc3ccccc3)c([N+](=O)[O-])c2)n1` stands 36% (active); under `O=C1N(CN2CCCCC2)c2ccccc2C12OCCCCO2`, 94%; under `COc1ccccc1CNC(=O)c1cc2c(s1)-c1ccccc1OC2`, 61%.
The result for `O=C(c1ccccc1Cl)N(Cc1ccco1)c1ccccn1` reads 55%.
As to `CCOc1ccc(-c2cn3c(n2)sc2cc(C(=O)NCCCN(CC)CC)ccc23)cc1`, the survival was 15% (active).
The result for `CCc1ccc(S(=O)(=O)Nc2cc3c(C(=O)OCc4ccccc4)c(C)oc3c3ccccc23)cc1` reads 60%; that for `CCOc1ccccc1N1CCN(S(=O)(=O)c2ccc(C3CCCCC3)cc2)CC1`, 50%.
For the compound `O=C1CN(C(=O)c2ccc(Cl)cc2Cl)C(c2ccc(F)cc2)c2cc(F)ccc2N1` (stereo unspecified), the survival is 65%.
Under `CCc1ccc(C2c3c(-c4ccccc4O)n[nH]c3C(=O)N2Cc2cccnc2)cc1` (stereo unspecified) stands 34% (active).
The result for `C[C@H](NC(=O)OC(C)(C)C)c1nnc(SCc2ccc(Cl)cc2Cl)o1` reads 54%; that for `Cc1ccc(-c2cn3c(n2)sc2cc(C(=O)NCCCN4CCCCC4)ccc23)cc1`, -3% (active).
The result for `CCOCCCNC(=O)Cn1ncc2c([nH]c3ccc(C)cc32)c1=O` reads 83%.
Consider `COc1ccc(Nc2ncc(C(=O)N3CCN(c4cccc(Cl)c4)CC3)c3ccccc23)cc1`, for which the survival was 62%.
Under `Cc1ccc(NC(=O)c2ccc(NC(=O)N3CCSc4ncccc43)cc2)c(C)c1` stands 86%.
The result for `CCOc1cc(C(=O)Nc2ccc3oc(-c4ccc(CC)cc4)nc3c2)cc(OCC)c1OCC` reads 41% (active); that for `COc1ccc(C2c3[nH]c4ccccc4c3CCN2C(=O)CCC2CCCC2)cc1` (stereo unspecified), 95%; that for `COc1ccc(CNC(=O)c2cc3c(=O)n(Cc4ccc(OC)cc4)ccc3nc2C)cc1`, 66%.
Under `O=C(Nc1cc(-c2nc3cc(Cl)ccc3o2)ccc1Cl)c1cc([N+](=O)[O-])ccc1N1CCOCC1` stands 50%; under `Cc1cccc(OCC(=O)N(Cc2ccc(N(C)C)cc2)Cc2ccco2)c1C`, 42% (active); under `CCCn1c(NCc2ccccc2C)nc2ccccc21`, 108%.
As to `Cc1cc2c(cc1S(=O)(=O)N(CCO)Cc1ccccc1)OCC(=O)N2`, the survival was 46% (active).
The result for `CCNC(=O)CC1C(=O)N(c2ccc(C)cc2)C(=O)N1CCC(C)C` (stereo unspecified) reads 91%; that for `O=C(COCc1cc(-c2ccc(F)cc2)on1)Nc1cc(Cl)cc(Cl)c1`, 144%.
As for `Clc1cccc(CNCCCSc2nnnn2-c2ccccc2)c1`, the survival was 68%.
Under `COc1cccc(OCc2cc(=O)n3c(-c4ccccc4)csc3n2)c1` stands 74%.
The result for `CCC(=O)Nc1ccc(NC(=O)c2ccc(F)cc2)nc1` reads 85%; that for `Cc1ccc(CNC(=O)c2nc(SCc3cccc(C)c3)ncc2Cl)cc1`, 117%.
`CCOc1ccc(CCNC(=O)c2ccc(C)c(-n3c(C)nc4cccnc43)c2)cc1OCC`: the survival was 101%.
Regarding `O=C(Cn1cccc1C(=O)c1ccccc1)NCc1ccc(Cl)cc1`, the survival is 98%.
The result for `CCCCn1c(CNC(=O)C23CC4CC(CC(C4)C2)C3)nnc1SCC(=O)Nc1ccccc1` reads 54%; that for `CC1=CC(C)C(/C=N/O)C(C)C1` (stereo unspecified), 94%.
Under `COc1ccc(-c2noc(-c3ccc(N4CCOCC4)c([N+](=O)[O-])c3)n2)cc1` stands 46%; under `CCCCOc1ccc(NC(=O)CS(=O)CC(=O)Nc2ccc(OC)cc2)cc1` (stereo unspecified), 84%; under `O=C(C1CC1)N1CCc2cc(Br)cc(S(=O)(=O)Nc3ccc(F)c(F)c3)c21`, 110%.
Regarding `CCOc1ccc(CCNC(=O)c2cn(C)c3ccc(S(=O)(=O)N4CCCCCC4)cc3c2=O)cc1OCC`, the survival is 61%.
Under `COc1cccc(CNC(=O)CCc2c(C)nc3c(c(C)nn3-c3ccc(C)c(C)c3)c2C)c1` stands 67%; under `CCc1ccc(CNC(=O)CN(c2ccc(C)cc2)S(=O)(=O)N(C)C)cc1`, 76%; under `CCOc1ccc(-n2c(-c3ccc(Br)cc3)cc3c2CC(C)(C)CC3=O)cc1`, 17% (active).
In the case of `COc1cc(Nc2nc3ccccc3c3nnc(C)n23)cc(OC)c1`, the survival was 37% (active).
The result for `COc1ccc(-c2noc(CC(=O)N(C)c3ccccc3F)n2)cc1` reads 87%; that for `Cc1ccc(S(=O)(=O)CCC(=O)Nc2ccc(Br)cc2C)cc1`, 85%; that for `CCS(=O)(=O)N1CCc2cc(C(=O)Nc3cccc(Cl)c3C)ccc21`, 86%.
Under `COc1cc2c(cc1OC)C(COc1ccc3c(C)cc(=O)oc3c1)N(C(=O)c1ccc(C)c(C)c1)CC2` (stereo unspecified) stands 74%; under `Cc1ccccc1C(=O)OCc1cc(=O)n2c(C)csc2n1`, 109%.
For the compound `CC1(C)Cc2ccccc2C(=NCCC(=O)O)N1`, the survival was 79%.
For the compound `O=C(Nc1cccc(F)c1)C1CCN(S(=O)(=O)c2ccc3[nH]c4c(c3c2)CCCCC4)CC1`, the survival was 89%.
Under `Cc1ccc(Cl)cc1NC(=O)Cn1c(=O)c(CNc2ccccc2)cc2cc3c(cc21)OCCO3` stands 95%; under `Cc1ccc(CNC(=O)c2sc3nc4n(c(=O)c3c2C)CCCC4)cc1`, 80%.
The result for `O=C(c1cc(S(=O)(=O)N2CCCC2)c[nH]1)N1CCN(c2cccc(Cl)c2)CC1` reads 98%; that for `CCCCNc1ccc(-c2nc(-c3ccco3)no2)cc1[N+](=O)[O-]`, 57%.
For `Cc1cc(C)c2oc(-c3cccc(NC(=O)COc4ccccc4Cl)c3C)nc2c1`, the survival was 42% (active).
As to `COc1cccc(-c2csc(N3CCN(C(=S)NCc4ccco4)CC3)n2)c1`, the survival is 91%.
Under `O=S(=O)(Nc1ccc(Cl)cc1)c1cccc(S(=O)(=O)c2ccc(Cl)c(Cl)c2)c1` stands 37% (active); under `CCOc1ccc(NC(=O)CSc2nc3c([nH]c4ccccc43)c(=O)n2-c2cc(C)cc(C)c2)cc1`, 89%.
The result for `CCOC(=O)c1ccccc1NC(=O)CCc1c(C)nc2ncnn2c1C` reads 87%; that for `Cc1ccccc1-c1nnc(CN2CCN(c3ccccn3)CC2)o1`, 120%.
The result for `CCc1sc(Nc2cccc(Cl)c2C)nc1-c1cc2cccc(OC)c2oc1=O` reads 67%; that for `O=C(Nc1ccc(N2CCC(c3ccccc3)C2)c(C(=O)O)c1)c1ccc(Cl)cc1` (stereo unspecified), 60%; that for `CCOc1ccc(C(=O)Nc2ccc(Cl)c(-c3nc4cc(C)cc(C)c4o3)c2)cc1`, 66%.
For the compound `CC(CNC(=O)c1ccc2c(c1)nc1n2CCCCC1)c1ccccc1` (stereo unspecified), the survival is 62%.
The result for `O=C(O)c1cc(-c2ccccc2)on1` reads 100%.
The result for `Cc1cccc(-n2ncc3c(N4CCCC(C)C4)ncnc32)c1` (stereo unspecified) reads 84%.
As for `CCc1ccccc1NC(=O)Nc1cc(C(=O)NCc2ccc(C)cc2)ccc1N1CCCC1`, the survival is 113%.
The result for `O=C(Nc1nccs1)c1ccc(-c2ccc(Cl)cc2)o1` reads 35% (active).
With `COc1ccc(S(=O)(=O)N(Cc2nc(-c3ccc(C)cc3)no2)C2CCCCC2)cc1`, the survival is 63%.
Under `COc1ccc(S(=O)(=O)N2CCC(c3nc4ccccc4s3)CC2)cc1OC` stands 86%.
Under `Cc1cccc(NC(=O)c2cccc(N3CCCS3(=O)=O)c2)c1` stands 78%; under `COc1ccc(/C=C/c2nc(C#N)c(N3CCC(C)CC3)o2)cc1OC`, 81%; under `CCC(=O)OC1CSc2nc3ccccc3n2C1` (stereo unspecified), 76%.
The result for `CCc1cccc(C)c1NC(=O)CSc1nc2ccccc2nc1N1CCOCC1` reads 81%; that for `Cc1ccc(C)c(NC(=O)CCc2c(C)n(C)c3cc(-c4ccccc4C)nn3c2=O)c1`, 63%.
On to `Cc1c(Cl)cccc1NC(=O)c1ccc2snnc2c1`, for which the survival is 126%.
For the compound `Cc1nc(SCc2cccc(Cl)c2)nc2c1CCCC2`, the survival is -2% (active).
The result for `Cc1cccc(Cn2c(=O)n(CCc3ccccc3)c(=O)c3c(C)c(C)sc32)c1` reads 111%; that for `COc1cc(NC(=O)Cn2nc(Cc3cccnc3)c3ccccc3c2=O)cc(OC)c1OC`, 71%.
`COc1ccc2oc(-c3ccc(C)c(NC(=O)Cc4ccc(Cl)cc4)c3)nc2c1`: the survival was 151%.
The result for `O=C(NCC(c1ccco1)S(=O)(=O)c1cccs1)c1ccc(F)c(F)c1` (stereo unspecified) reads 75%.
The result for `COc1ccc(OCCn2cnc3ccccc32)cc1` reads 85%; that for `CCOC(=O)c1c(SCC(=O)Nc2nc3ccccc3s2)nc(=O)[nH]c1C`, 6% (active); that for `COc1ccc(NC(=O)CSc2nnc(NC(=O)Nc3ccccc3)s2)cc1OC`, 86%.
The result for `COc1ccc(N(C(=O)c2ccc(C(C)(C)C)cc2)S(=O)(=O)c2ccc(Cl)cc2)cc1` reads 81%; that for `CCOC(=O)c1cnc2c(C)cc(C)cc2c1NCCc1ccc(OC)c(OC)c1`, 66%; that for `Cc1ccc(C(=O)c2cn(CC(=O)Nc3ccc(C)cc3Cl)c3nc(C)ccc3c2=O)cc1`, 99%.
In the case of `COc1ccc(C(=O)Nc2nc(-c3ccc(Br)cc3)ns2)cc1`, the survival is 58% (active).
Under `CCc1cccc(NC(=O)CN(c2ccc(C)c(C)c2)S(=O)(=O)c2ccsc2C(=O)OC)c1` stands -5% (active); under `CSc1nnc(COc2ccc(Br)cc2)n1Cc1ccccc1`, 97%.
The result for `CC(=O)c1cccc(NS(=O)(=O)c2cc3c(cc2C)N(C(C)=O)CCO3)c1` reads 95%; that for `CC(=O)c1ccc(NC(=O)c2cc(-c3ccc4c(c3)OCO4)on2)cc1`, 67%.
